CYP2C9 inhib: inhibitors of human CYP2C9. P11712. CYP2C9 Supersomes, luciferin-H conversion, luminescence. inhibition, % at 5 µM. hit rate 20% among 96,000;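 active = blocking of liver enzyme CYP2C9 beyond about 50% at 5 µM, limit read from the data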
PostGolgi ctrl: yeast control strain growth, post-Golgi counter-screen; efflux-deficient yeast background strain, growth absorbance A615, 16 h; inhibition, % at 10 µM; hit rate 5% among 98,000; AID 738
CYP2C9 activ: increases human cytochrome P450 2C9 activity; hit rate 1.4% among 96,000; activation factor at 5 µM; AID 1024; recombinant CYP2C9, luciferin-H conversion, luminescence; hits give high values; factor 1 = untreated enzyme, 0 = blocked;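 active = activation factor of 2 or more for CYP2C9 at a 5 µM dose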;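 note: 0 = sulfaphenazole-blocked wells and 1 = vehicle-only wells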
PostGolgi yeast: growth inhibition of a yeast mutant, post-Golgi transport screen | AID 739 | inhibition, % at 10 µM | hit rate 0.9% among 98,000 | post-Golgi transport phenotypic cell assay;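 note: yeast cells grown in 1536-well plates; yeast grown about 18 h at 30C before absorbance read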
CYP2C19 act: increases human CYP2C19 enzyme activity | recombinant CYP2C19, luciferin-H EGE luminescence; hits give high values; 0 = fully inhibited enzyme, 1 = untreated enzyme | AID 1025 | 96,000 tested, under 10 active | P33261 | activation factor at 5 µM;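 active = activation factor of at least 2 at 5 µM in the primary screen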;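 note: 0 = wells with 2.5 mM tranylcypromine and 1 = vehicle-only wells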
Target sequence (P33261 whole entry, looked up): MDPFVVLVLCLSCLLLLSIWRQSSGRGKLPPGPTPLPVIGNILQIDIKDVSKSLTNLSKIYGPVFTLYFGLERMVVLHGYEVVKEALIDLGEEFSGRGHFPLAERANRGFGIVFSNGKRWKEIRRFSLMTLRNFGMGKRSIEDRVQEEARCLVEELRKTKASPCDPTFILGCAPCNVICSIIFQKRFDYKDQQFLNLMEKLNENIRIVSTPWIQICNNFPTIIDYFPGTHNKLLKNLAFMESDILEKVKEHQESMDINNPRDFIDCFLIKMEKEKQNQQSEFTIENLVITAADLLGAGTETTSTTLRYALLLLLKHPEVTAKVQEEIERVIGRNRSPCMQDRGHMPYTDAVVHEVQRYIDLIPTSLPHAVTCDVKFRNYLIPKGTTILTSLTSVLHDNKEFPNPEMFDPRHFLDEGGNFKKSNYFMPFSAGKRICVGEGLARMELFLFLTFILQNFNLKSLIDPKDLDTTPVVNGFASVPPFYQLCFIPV
CYP2C19 inhib: blocks human cytochrome P450 2C19; CYP2C19 Supersomes, luciferin-H EGE luminescence, 30 min; hit rate 21% among 96,000; P33261; inhibition, % at 5 µM;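 active = CYP2C19 inhibition above a set limit at 5 µM in the primary screen, cut at about 50% in these data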;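 note: plate controls were negative control wells for no effect and 2.5 mM tranylcypromine positive control for full effect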
Numbers without * were called inactive; nt = no result given. Sampled rows, rich in hits. Any-hit rate of the full collection: about 32%. Cut-off read from the data, not from the text of the source, unless noted: active = inhibition above about 30%; inactive = the rest.

SMILES	CYP2C9 inhib	PostGolgi ctrl	CYP2C9 activ	PostGolgi yeast	CYP2C19 act	CYP2C19 inhib
COc1ccc(C2C=C(c3ccccc3)Nc3ncnn32)cc1 (stereo not given)	-6	7	1.1	1	0.9	14
O=C(Nc1ccccc1C(=O)N1CCCCCC1)c1cccc(S(=O)(=O)N2CCOCC2)c1	6	8	0.9	6	1.1	-5
COC(=O)C1CCN(C(=O)NC(C)(C)C)CC1	-13	0	1.1	4	1.1	-14
CCC(=O)Nc1sc2c(c1C(N)=O)CCC2	36	31*	0.6	3	0.9	11
COc1ccc(-c2cc(N)n(S(=O)(=O)c3c(F)c(F)c(F)c(F)c3F)n2)cc1OC	83*	68*	0.2	104*	0.4	59*
COc1ccc(S(=O)(=O)Nc2ccc3c(c2)OCO3)cc1C(=O)O	11	6	0.9	-1	0.9	11
CCOc1cc(C(N)=O)cc(Br)c1OCC	-2	6	1	9	0.9	9
O=C(NC1CCCC1)C(c1cccs1)N(CC1CCCO1)C(=O)Cc1cccs1 (stereo not given)	2	7	1	5	1	-2
Cn1c(=O)c(NCCc2ccccc2)c2c3c(cccc31)C(=O)c1ccccc1-2	98*	48*	0	0	0.2	78*
O=c1c2ccccc2nc2n1CCCCC2	3	1	1	-4	1	-3
CC(C)CNC(=O)c1cccc(NC(=O)c2ccco2)c1	6	8	0.9	-4	1	-4
Clc1ccc(C2=CSC3=NCCN23)cc1Cl	26	2	0.7	-3	0.3	71*
COc1cc(C(=O)N(Cc2ccc(F)cc2)C2CCS(=O)(=O)C2)cc(OC)c1OC (stereo not given)	8	3	0.9	-3	1	-5
CCOCCCNC(=O)c1cc2c(-c3ccc(Cl)cc3)nn(C)c2s1	49	16	0.5	3	0.4	61*
O=C(COc1ccc(Cl)cc1Cl)Nc1ccc2nc3n(c(=O)c2c1)CCCC3	46	2	0.5	-3	0.8	21
COc1ccc2c(c1)-c1c(ssc1=S)C(C)(C)N2C(=O)CSC1=NCCS1	73*	16	0.3	-6	0.3	72*
O=C(CN(Cc1ccccc1)S(=O)(=O)c1ccccc1)N/N=C/c1ccc2c(c1)OCO2	74*	10	0.3	0	0.5	53*
Cc1ccc(-c2cc(C(=O)NCc3ccco3)c3ccccc3n2)s1	23	-3	0.8	4	0.9	13
C#CCSc1nc(Cc2ccc(Cl)cc2)nc2ccccc12	7	-1	0.9	-14	1	4
CCOc1ccc(/C(O)=C2/C(=O)C(=O)N(CCCn3ccnc3)C2c2cccs2)cc1Cl (stereo not given)	70*	4	0.3	6	0.8	19
CN(C)/C=N/C(=S)Nc1ccc(Br)cc1F	23	15	0.8	1	0.4	59*
Fc1ccccc1COc1ccc(-c2nnn(Cc3ccccc3F)n2)cc1	19	4	0.8	-1	1.1	-6
COCCn1c(SCC(=O)c2ccc(Cl)cc2)nnc1C(C)C	11	8	0.9	3	0.3	74*
CCOc1ccc(-n2cnnn2)cc1S(=O)(=O)N1CCCCC1	-28	9	1.3	-4	1.1	-14
CC(NC(=O)c1cccc(Cn2cc([N+](=O)[O-])cn2)c1)c1ccc(C(C)(C)C)cc1 (stereo not given)	81*	11	0.2	12	0.4	61*
SMILES	CYP2C9 inhib	PostGolgi ctrl	CYP2C9 activ	PostGolgi yeast	CYP2C19 act	CYP2C19 inhib
Cc1cc(OCC(=O)N2CCCC2)cc(C)c1Cl	-39	6	1.4	4	0.9	8
Cn1c(CNc2ccccc2)nc2ccccc21	34	10	0.7	-1	0.5	52*
O=C(O)CCS(=O)(=O)Cc1ccccc1Cl	17	9	0.8	19	1	3
CCc1c(C)sc(NC(=O)OC)c1C(=O)N1CCCCC1	-2	-6	1	3	0.5	52*
CCCCC1(C(=O)OCC)CC(CN2CCOCC2)OC1=O (stereo not given)	8	11	0.9	2	0.8	24
O=C(Nc1ccon1)c1cc2ccccc2oc1=O	4	-4	1	4	1.1	-11
CCOC(=O)c1sc(=S)n(-c2cc(OC)ccc2OC)c1N	23	12	0.8	15	0.8	17
CCCCNC(=O)C1CC(c2c(Cl)cccc2Cl)=NO1 (stereo not given)	-385	7	4.8*	0	0.7	27
C/C(CC1CC(COCC(C)C)OC1=O)=N\Nc1nc(-c2ccccc2)cs1 (stereo not given)	72*	1	0.3	15	0.1	89*
O=C(NCc1ccc2c(c1)OCO2)c1c(O)c2cccc3c2n(c1=O)CCC3	72*	8	0.3	5	0.8	22
CCOC(=O)C1=C(C)NC(=O)NC1c1c(OCC(=O)N2CCCCC2)ccc2ccccc12 (stereo not given)	83*	-11	0.2	14	0.2	76*
Cc1cc(Cl)ccc1OCC(=O)N1CC(C)CC(C)C1 (stereo not given)	48	29	0.5	-8	0	98*
CCCC(=O)Nc1ccc(Cl)c(NC(=O)c2cccnc2Cl)c1	8	3	0.9	45*	1	2
CCOc1ccc(N2C(=O)CC(N3CC(C)OC(C)C3)C2=O)cc1 (stereo not given)	-5	5	1	1	1.2	-16
Cn1c(CNc2ccc(Cl)cc2)nc2ccccc21	84*	20	0.2	-14	0	98*
CC(=O)N(CC1CCCO1)c1nnc(-c2cnccn2)s1 (stereo not given)	-3	-7	1	-2	1	1
CC1(C)CC(=O)C(CC2=C(O)CC(C)(C)CC2=O)C(=O)C1	3	nt	1	nt	0.5	51*
CCCNC(=O)c1cc2c(C(F)(F)F)nn(C)c2s1	0	-10	1	8	0.9	6
O=C(CN1C(=O)C2CC=C(Cl)CC2C1=O)Nc1ccc(C(=O)O)cc1 (stereo not given)	-14	8	1.1	16	1.1	-8

Assay outcomes as filed in PubChem.
